Hits are enriched below; roughly 8% of the tested compounds scored in any of these assays.
ELG1 repair inh: ELG1-dependent DNA repair inhibition; hit rate 2.3% among 330,000; Potency, µM (highest dose often 46.1 µM), for the others: at the top dose activity change, negative = inhibition, actives largely listed as inhibitors; HEK293T ELG1-luciferase reporter, luminescence, 16 h; DNA damage induced by 5-fluorouridine; AID 504467; also: potency is read from the fitted curve at half-maximal effect; nearly all actives have a fitted effect of over 55% in size
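Reporter activity after DNA damage by 5-fluorouridine is monitored. Compound-treated cells incubate 16 hr at 37 °C, then ONE-Glo is added for 30 min before luminescence reading.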
TSHR antagonist: human thyrotropin receptor antagonism; P16473; TSHR-expressing cells, TSH-stimulated cAMP HTRF, 2 h; hits give low values; activity change, negative = inhibition, % at 11.5 µM; hit rate 0.2% among 330,000; AID 504810;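 active = activity change below a set negative limit, meaning inhibition stronger than a set level, cut at about -70% in these data; inconclusive = activity change between two set negative limits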
Target sequence (P16473 whole entry, looked up): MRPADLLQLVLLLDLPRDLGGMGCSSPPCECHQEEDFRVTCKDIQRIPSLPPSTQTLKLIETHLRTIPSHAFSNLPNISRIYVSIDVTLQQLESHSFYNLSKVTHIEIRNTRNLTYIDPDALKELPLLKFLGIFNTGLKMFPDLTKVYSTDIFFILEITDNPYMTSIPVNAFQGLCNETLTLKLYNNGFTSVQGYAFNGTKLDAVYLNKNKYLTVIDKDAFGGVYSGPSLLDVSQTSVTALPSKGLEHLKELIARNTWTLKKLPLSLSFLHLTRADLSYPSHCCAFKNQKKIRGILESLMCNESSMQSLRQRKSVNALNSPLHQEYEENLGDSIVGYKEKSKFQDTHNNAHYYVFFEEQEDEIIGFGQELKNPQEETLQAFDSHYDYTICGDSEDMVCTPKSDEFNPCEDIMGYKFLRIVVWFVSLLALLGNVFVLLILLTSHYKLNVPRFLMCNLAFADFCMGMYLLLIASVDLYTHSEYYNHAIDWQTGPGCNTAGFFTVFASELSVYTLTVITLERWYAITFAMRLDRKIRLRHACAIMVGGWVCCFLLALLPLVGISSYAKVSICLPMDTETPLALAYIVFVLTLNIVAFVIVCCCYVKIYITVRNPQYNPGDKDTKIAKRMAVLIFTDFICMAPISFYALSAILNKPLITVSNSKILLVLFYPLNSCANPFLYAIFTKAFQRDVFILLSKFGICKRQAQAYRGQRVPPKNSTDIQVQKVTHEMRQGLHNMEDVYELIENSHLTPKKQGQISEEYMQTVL
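Read-out is FRET at 665 nm (cryptate excitation 337 nm) from a cryptate-tagged anti-cAMP antibody, competed by cell cAMP against cAMP-d2. Compounds are tested on freshly harvested TSHR cells challenged with 4nM TSH (EC80) for 2 hours at 37 deg C.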
VP16 counter: Gal4-VP16 reporter inhibition counter-screen. Drosophila S2 Gal4-VP16 UAS-luciferase, luminescence, 20 h. Potency, µM (series often up to 53.6 µM), without a hit: top-dose activity, negative = inhibition, hits mostly inhibitors. hit rate 3.5% among 310,000;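 also: Gal4-VP16 expression switched on by copper sulfate through the metallothionein promoter; potency is read from the fitted curve at half-maximal effect; nearly all actives have a fitted effect of over 50% in size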
RORg inh: inhibitors of mouse ROR gamma transcriptional activity. hit rate 5.4% among 310,000. P51450. Drosophila S2 Gal4-RORgamma UAS-luciferase reporter, 20 h. Potency, µM (doses to about 53.6 µM), inactives show at the top dose activity change, negative = inhibition, usual class: inhibitors; also: potency is read from the fitted curve at half-maximal effect; nearly all actives have a fitted effect of over 60% in size
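Read-out: Photinus luciferase luminescence; inhibitors lower reporter signal. Insect Schneider cells with Gal4-ROR gamma fusion under metallothionein promoter, UAS reporter; 700 uM final copper sulfate induction, 20 hr, ambient temperature.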
Coupling enz: coupling enzyme interference in Giardia aldolase counter-screen | coupling enzyme system counterscreen, AmpLite Red fluorescence | activity change, negative = inhibition, % at 58.2 µM, hits read low | hit rate 0.67% among 290,000 | AID 2472; in the data active = activity change below about -30%
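Counterscreen lacking aldolase: glyceraldehyde-3-phosphate coupling-enzyme reagent preincubated 10 min at RT with compound (at 57.5 uM final), then substrate/coupling system with AmpLite Red added; fluorescence read at 525/598 nm after 20 min RT.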
Active calls of the source: *; ? = inconclusive; · = no result given; [ ] = another dose, or the depositor's remark. Unless noted, calls follow the shape of the dose curve; as a rule, active = well fitted curve in the direction sought with a large enough effect; inconclusive = small, poorly fitted or top-dose-only effect, or another doubt; inactive = no such curve, though single readings can be large; an effect the other way counts as inactive or inconclusive. % is scaled to controls: 0 for no effect and ±100 for the full control effect.

SMILES	ELG1 repair inh	TSHR antagonist	VP16 counter	RORg inh	Coupling enz
CC(=O)Nc1ccc(SCC(c2ccccc2)N2CCN(CC(C)C)CCC2=O)cc1 (stereo not given)	·	·	26.6%	?	2.0
Cc1ccc(-n2c(CNc3cccc(Cl)c3)n[nH]c2=S)cc1	14.5%	11.4	-14.8%	?	1.9
CCCCn1c(SCC(N)=O)nc2ccc(N3CCOCC3)cc2c1=O	?	-1.3	10µM*	1.58µM*	-40.3*
CCC(C)c1ccc(NC(=S)NCc2cccs2)cc1 (stereo not given)	?	-4.0	11.2µM*	7.08µM*	0.8
COc1ccc(OC2C(=O)N(CCc3ccc(OC)c(OC)c3)C2c2ccc3c(c2)OCO3)cc1 (stereo not given)	18.4µM*	-11.7	-6.3%	21.6%	-0.8
O=C(Nc1ccc(N2CCOCC2)c(S(=O)(=O)Nc2ccccc2Cl)c1)c1ccc(F)cc1	18.3µM*	-25.4	·	·	·
Cc1onc(-c2ccccc2)c1C(=O)Nc1sc2c(c1C#N)CCC2	?	1.7	0.4%	16.6%	1.6
CC(=O)c1ccc(N2CCN(C(=O)/C=C/c3ccc(S(=O)(=O)NCc4ccco4)cc3)CC2)cc1	7.3µM*	-7.6	-22.6%	22.5%	4.5
O=C(NCc1ccncc1)Nc1ccc(Cl)cc1Cl	-1.7%	30.8	3.6%	38.7%	2.2
COC(=O)c1cc(S(=O)(=O)N2CCN(c3cccc(C)c3C)CC2)c[nH]1	-7.4%	17.6	-10.7%	25.5%	-0.3
COC(=O)c1ccccc1NC(=S)N(Cc1ccc2c(c1)OCO2)Cc1cc2cccc(C)c2[nH]c1=O	11.6µM*	-7.2	-10.8%	8.7%	3.3
COc1ccc(CNC(=O)CCCn2c(SCC#N)nc3cc4c(cc3c2=O)OCO4)cc1	23.1µM*	-4.8	-13.4%	2.7%	-1.0
COc1ccc(CC(=O)n2c(CC#N)nc3ccccc32)cc1OC	-13.7%	22.8	?	11.2µM*	-0.4
CCOc1ccc(/C=N/NC(=S)Nc2c(C)cccc2C)cc1	18.4µM*	-6.2	2µM*	1µM*	4.0
O=C(N/N=C/c1cc([N+](=O)[O-])ccc1O)c1cccc(NC(=O)c2cccc(Cl)c2)c1	?	15.8	?	4.47µM*	1.7
CCn1cc(/C=C(\NC(=O)c2ccccc2F)C(=O)NCCCn2ccnc2)c2ccccc21	-7.9%	-3.6	5.4%	2.5%	-1.6
COc1cccc2[nH]c3c(N4CCCC(C)C4)ncnc3c12 (stereo not given)	9.9%	-5.9	0.3%	-12.7%	-4.3
[O-][n+]1c2c(c3c4non(O)c4ccc31)CCCC2	23.1µM*	?	-26.2%	?	-0.3
COC(=O)[C@@H]1C[C@@]2(O)[C@@H](O)[C@@H](O)[C@@H](O)C[C@H]2N1Cc1ccc(N2CCOCC2)cc1	·	·	3.2%	-5.9%	1.1
Cc1onc(-c2ccccc2Cl)c1C(=O)NC(=S)NCc1cccnc1	-1.9%	33.3	-16.3%	24.6%	0.5
O=C(CN1CCC(NC(=O)Nc2ccccc2)CC1)Nc1ccc([N+](=O)[O-])cc1	?	-12.5	1.4%	?	0.5
O=C(NCC1COCCO1)c1cc(COc2c(F)cccc2F)on1 (stereo not given)	?	8.6	-1.6%	-0.9%	·
CC(C)(C)c1ccc(-c2noc(C(=O)NN)n2)cc1	?	-5.2	-27.7%	10µM*	3.8
COc1cccc(NC(=S)NNC(=O)C(C)n2nc(C)c([N+](=O)[O-])c2C)c1 (stereo not given)	-0.7%	1.4	-17.6%	?	-0.6
O=C(Nc1ccc(N2CCN(C(=O)c3ccco3)CC2)c(Cl)c1)c1cc2ccccc2o1	5.17µM*	?	-17.1%	?	-25.6
SMILES	ELG1 repair inh	TSHR antagonist	VP16 counter	RORg inh	Coupling enz
COc1ccc(S(=O)(=O)N2CCCCC2)cc1NC(=O)CSc1nnc(C2CC2)n1C	-0.4%	0.8	·	·	·
O=c1[nH]c(=O)c2nc(Br)n(C3OC(CO)C(O)C3O)c2[nH]1 (stereo not given)	·	·	-5.5%	5.1%	3.5
CN(CC(=O)Nc1ccccc1Br)C(=O)CN1CCN(Cc2cccc(Cl)c2)CC1	18.3µM*	8.3	·	·	·
COC(=O)c1cc(CSc2nnc(-c3ccccc3)c(-c3ccccc3)n2)oc1C	20.6µM*	-10.6	-18.1%	44.8%	-1.7
CN(C)CCCNc1ncnc2scc(-c3ccccc3)c12	-2.5%	-3.1	-14.4%	0.3%	0.5
COc1cccc(-c2cc(C(F)(F)F)n3ncc(C(=O)NCC4CCCO4)c3n2)c1 (stereo not given)	6.51µM*	-7.1	?	-2.5%	-0.6
O=C(CCC(=O)Nc1ccc(Br)cc1)N/N=C/c1ccccc1F	1.4%	0.1	-1.9%	-11.0%	1.4
CC(C)(C=O)C1=CC(=O)c2ccccc2C1=O	?	-86.5*	5.01µM*	14.1µM*	-63.2*
CC(=O)Nc1cc(-c2ccccc2)ccc1O	6.2%	8.8	?	15.4%	-1.7
Cc1ccc(S(=O)(=O)CC#CCOC(=O)c2ccc([N+](=O)[O-])cc2)cc1	-13.1%	-1.5	?	10µM*	1.1
CSCC[C@H](NS(=O)(=O)c1ccc(C)cc1)C(=O)N1CCC(C(=O)N[C@@H](Cc2ccc(O)cc2)C(=O)O)CC1	-11.8%	-0.4	-2.0%	22.9%	2.3
COC(=O)CCC(=O)OC1(C)C(=O)C=C2C=C(C3CC3)N(CCCOC(C)C)C=C2C1=O (stereo not given)	9.5%	-1.7	-1.7%	-14.6%	-50.4*
COc1cccc(OC)c1/C(O)=C(\C#N)c1nc2ccccc2[nH]1	-16.5%	0.6	-8.0%	3.4%	-2.0
CCOC(=O)c1cc(-c2ccc(C)cc2)n(CCC(=O)N2CCN(c3ccccn3)CC2)c1C	20.6µM*	11.0	13.2%	3.2%[10 µM]	-0.8
CC(C)(C)OC(=O)NCc1ccc(CNC(=O)c2[nH]cnc2C(=O)N[C@@H](Cc2ccccc2)C(=O)OCc2ccccc2)cc1	-7.6%	-6.3	?	11.2µM*	-2.2
COC(=O)Cn1c(=NC(=O)c2cc(-c3cccs3)nc3ccccc23)sc2cc(S(N)(=O)=O)ccc21	9.2µM*	-18.8	?	-19.5%	2.1
COc1ccc(C/C(N)=N/OC(=O)c2cccc([N+](=O)[O-])c2)cc1	-0.7%	-4.7	-28.0%	2.4%	0.2
C(=N\NC1=Nc2cccc3cccc1c23)/c1ccccc1	?	-9.5	?	2.24µM*	-12.6
CCCCCCCCCCC1=C(C)C(=O)C(OC)=C(OC)C1=O	·	·	-9.1%	-4.8%	-44.3*
N#CC(=C=[N-])c1nc2ccccc2nc1-[n+]1ccccc1	24.2%	-6.7	-2.9%	-3.0%	-0.1
O=C(NC(=S)NNC(=O)c1ccccc1O)c1ccccc1	-24.7%	-2.2	-7.6%	11.2µM*	0.6
COc1cccc(C(=O)NCC(=O)N2CCC3(CC2)NCCc2[nH]cnc23)c1	4.1%	-2.3	-1.3%	-5.6%	·
CCCCCCCCCCOC(=O)Cn1c(COc2ccc(OC)cc2)[n+](C)c2ccccc21	?	-6.4	6.31µM*	?	-1.8
COCCN1CC(C(=O)NCc2ncccc2C)CCC1=O (stereo not given)	15.7%	3.2	-6.7%	-36.6%	·
